In PubChem BioAssay:

Assay: inhibitors of Chlamydomonas gravitaxis, primary screen, whole organism, Chlamydomonas reinhardtii, WT vs cilia-less mutant, absorbance, 96-well (AID 463189);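 also: 0% = wild type cc124 cells in DMSO and 100% = ciliumless bld1 mutant cells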
Conditions: OD600 absorbance, 2 days, at 10 µM, active compounds read high;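 active = inhibition at or above 50% relative to wild type and mutant plate controls; inactive = inhibition below 50%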

inhibition, inactive:
O=C(O)C1CN(CCCP(=O)(O)O)CCN1 (stereo not drawn) -0.924%
Cc1cc(C)c(NC(=O)C[C@H](CC(=O)O)c2cccc3ccccc23)c(C(=O)N2CCC3(CCCC3)CC2)c1 13.6%
CN=c1nc(-c2ccccc2)n(-c2ccccc2)s1 13%
NC(=O)CNCCC(c1ccccc1)c1ccccc1 -2.16%
CN1CCN(c2nc3cc(C(F)(F)F)ccc3n3cccc23)CC1 10.9%
C=C[C@H]1CN2CCC1C[C@@H]2[C@@H](O)c1ccnc2ccc(OC)cc12 (stereo partly drawn) 5.44%
CCN(c1nc(N)c(C(=O)N=C(N)N)nc1Cl)C(C)C 7.11%
O=C(Nc1ccc([N+](=O)[O-])cc1Cl)c1cc(Cl)ccc1O 43.4%
Oc1ccc(O)cc1 0.661%
N#CC(C#N)=C(N)/C(C#N)=C/c1ccc(O)cc1 5.33%
NC(=Nc1ccccc1)NC(=O)c1nc(Cl)c(N)nc1N -0.27%
N=C1Sc2ccccc2C2=NCCCN12 9.36%
CN[C@H](CC(C)C)C(=O)N[C@H]1C(=O)N[C@@H](CC(N)=O)C(=O)N[C@H]2C(=O)N[C@H]3C(=O)N[C@H](C(=O)N[C@H](C(=O)O)c4cc(O)cc(O)c4-c4cc3ccc4O)[C@H](O)c3ccc(c(Cl)c3)Oc3cc2cc(c3O[C@@H]2O[C@H](CO)[C@@H](O)[C@H](O)[C@H]2O[C@H]2C[C@](C)(N)[C@H](O)[C@H](C)O2)Oc2ccc(cc2Cl)[C@H]1O 15.1%
